The source of these data is PubChem BioAssay (NCI).

Test [1] can be described thus: NCI Yeast Anticancer Drug Screen. Data for the rad50 strain (AID 155).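 Also: 0% = growth of vehicle-only cultures of the same strain.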 The settings on record: S. cerevisiae rad50 strain growth inhibition, stronger effect = higher value. The gist of the method: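 DNA repair mutant yeast, compound exposure, growth read-out; inhibition is taken relative to vehicle.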
Test [2] can be described thus: NCI Yeast Anticancer Drug Screen. Data for the mec2-1 strain (AID 157). The settings on record: S. cerevisiae mec2-1 strain, stronger effect = higher value. The gist of the method: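 Growth inhibition is read against vehicle-treated controls after compound exposure of the mec2-1 yeast strain, which is defective in DNA damage repair or cell cycle control.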
Test [3] is described as follows: NCI Yeast Anticancer Drug Screen. Data for the sgs1 mgt1 strain (AID 161).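 Also: 0% = growth of cultures given vehicle only.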 The settings on record: S. cerevisiae sgs1 mgt1 strain, stronger effect = higher value. The gist of the method: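 Compounds are added to genetically altered yeast, and growth is compared with cultures given vehicle alone to give percent inhibition.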
Test [4] in a line: NCI Yeast Anticancer Drug Screen. Data for the cln2 rad14 strain (AID 165).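 Also: 0% = growth equal to vehicle treated cultures.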 The settings on record: S. cerevisiae cln2 rad14 strain, stronger effect = higher value. The essentials: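 Growth inhibition, relative to vehicle-treated controls, is the read-out. The test organism is a yeast strain with defined genetic alterations, cln2 rad14.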
Test [5] in a line: NCI Yeast Anticancer Drug Screen. Data for the bub3 strain (AID 167). The settings on record: S. cerevisiae bub3 mutant strain, stronger effect = higher value. The gist of the method:
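In this screen, a yeast mutant lacking normal mitotic checkpoint function is challenged with compound. Relative growth versus vehicle gives the inhibition value.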

The nature of test [6]: NCI Yeast Anticancer Drug Screen. Data for the mlh1 rad18 strain (AID 175). The settings on record: S. cerevisiae mlh1 rad18 strain growth inhibition, stronger effect = higher value. The gist of the method: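 Cells of a genetically altered yeast strain, deficient in DNA damage repair, were treated with compound. Their growth was then compared with that of vehicle-treated cultures to give inhibition.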

[7] abbreviates: at 5.0 µM (retest, dose inferred, filed as 0.5).
The mark [8] stands for this setting: at 50.0 µM (retest, dose inferred, filed as 5.0).

The structures appear in SMILES notation. Compounds without any hit were thinned out: in the full panel of roughly 79,000, 15% have a hit. Unmarked numbers belong to inactive results. Calls of active or inactive are those of the source. Rule as the data show it: active = growth inhibition above about 70%; inactive = the rest.

`CCC(CCCN(CC)CCc1ccccc1)OC(=O)c1cc(OC)c(OC)c(OC)c1` (stereo not given): the growth inhibition is 5% in test [1] (setting [7]); 17% in test [1] (setting [8]); 22.4% in test [1] (at 50.0 µM); -10% in test [2] (setting [7]); 6% in test [2] (setting [8]); 27.2% in test [2] (at 50.0 µM). In addition, the growth inhibition is -1% in test [3] (setting [7]); 30% in test [3] (setting [8]); 37.8% in test [3] (at 50.0 µM); 2% in test [4] (setting [7]); 0% in test [4] (setting [8]); 35.6% in test [4] (at 50.0 µM). For the same molecule, the growth inhibition was 4% in test [5] (setting [7]); 18% in test [5] (setting [8]); 4% in test [5] (at 50.0 µM); 5% in test [6] (setting [7]); 10% in test [6] (setting [8]); 54.5% in test [6] (at 50.0 µM).

Take `N=C(N)SC1c2ccccc2-c2cc([N+](=O)[O-])ccc21` (stereo not given): the growth inhibition is 29% in test [1] (setting [7]); 98% (active) in test [1] (setting [8]); 97.7% (active) in test [1] (at 50.0 µM); 13% in test [2] (setting [7]); 98% (active) in test [2] (setting [8]); 98.1% (active) in test [2] (at 50.0 µM). Besides, the growth inhibition in test [3] (setting [7]) was 22%; in test [3] (setting [8]), 98% (active); in test [3] (at 50.0 µM), 98.6% (active); in test [4] (setting [7]) it was 14%; in test [4] (setting [8]), 98% (active); in test [4] (at 50.0 µM), 97.8% (active). The growth inhibition is 11% in test [5] (setting [7]); 99% (active) in test [5] (setting [8]); 98% (active) in test [5] (at 50.0 µM); 17% in test [6] (setting [7]); 99% (active) in test [6] (setting [8]); 98.5% (active) in test [6] (at 50.0 µM).

For the molecule `Cc1cccc2cc3c(cc12)c(C)cc1ccccc13`, the growth inhibition was -4% in test [1] (setting [7]); 6% in test [1] (setting [8]); 64.4% in test [1] (at 50.0 µM); -6% in test [2] (setting [7]); -9% in test [2] (setting [8]); 75.1% (active) in test [2] (at 50.0 µM). Besides, the growth inhibition was -4% in test [3] (setting [7]); 30% in test [3] (setting [8]); 53% in test [3] (at 50.0 µM); -1% in test [4] (setting [7]); 1% in test [4] (setting [8]); 51% in test [4] (at 50.0 µM). The growth inhibition in test [5] (setting [7]) was -22%; in test [5] (setting [8]) it was -12%; in test [5] (at 50.0 µM) it was 61%; in test [6] (setting [7]) it was -17%; in test [6] (setting [8]), 2%; in test [6] (at 50.0 µM), 63.6%.

For the molecule `O=C(Nc1ccc(F)cc1)ON=C1CCCCC1`, the growth inhibition was 56% in test [1] (setting [7]); 99% (active) in test [1] (setting [8]); 90.2% (active) in test [1] (at 50.0 µM); 46% in test [2] (setting [7]); 100% (active) in test [2] (setting [8]); 92.3% (active) in test [2] (at 50.0 µM). Also, the growth inhibition was 56% in test [3] (setting [7]); 99% (active) in test [3] (setting [8]); 91.5% (active) in test [3] (at 50.0 µM); 33% in test [4] (setting [7]); 99% (active) in test [4] (setting [8]); 90.8% (active) in test [4] (at 50.0 µM). For the same molecule, the growth inhibition is 45% in test [5] (setting [7]); 66% in test [5] (setting [8]); 91.1% (active) in test [5] (at 50.0 µM); 69% in test [6] (setting [7]); 99% (active) in test [6] (setting [8]); 90.4% (active) in test [6] (at 50.0 µM).

In the case of `O=c1[nH]ccc(CNC23CC4CC(CC(C4)C2)C3)c1O`, the growth inhibition in test [1] (setting [7]) was 5%; in test [1] (setting [8]) it was 11%; in test [1] (at 50.0 µM), 49.9%; in test [2] (setting [7]), 10%; in test [2] (setting [8]), 33%; in test [2] (at 50.0 µM), 21.4%. Moreover, the growth inhibition in test [3] (setting [7]) was 18%; in test [3] (setting [8]) it was 67%; in test [3] (at 50.0 µM), 61.9%; in test [4] (setting [7]) it was 10%; in test [4] (setting [8]) it was 11%; in test [4] (at 50.0 µM), 39.9%. The growth inhibition in test [5] (setting [7]) is 7%; in test [5] (setting [8]), 49%; in test [5] (at 50.0 µM), 36.4%; in test [6] (setting [7]), 6%; in test [6] (setting [8]), 38%; in test [6] (at 50.0 µM), 81.5% (active).

For the molecule `Cc1ccc(S(=O)(=O)N2CCN3C(=O)c4ccccc4C32c2ccc(F)cc2)cc1` (stereo not given), the growth inhibition is 20% in test [1] (setting [7]); 95% (active) in test [1] (setting [8]); 31.8% in test [1] (at 50.0 µM); 17% in test [2] (setting [7]); 96% (active) in test [2] (setting [8]); 26.3% in test [2] (at 50.0 µM). Besides, the growth inhibition in test [3] (setting [7]) is 88% (active); in test [3] (setting [8]), 99% (active); in test [3] (at 50.0 µM) it was 63.2%; in test [4] (setting [7]) it was 28%; in test [4] (setting [8]), 98% (active); in test [4] (at 50.0 µM), 22.9%. The growth inhibition in test [5] (setting [7]) is 37%; in test [5] (setting [8]) it was 98% (active); in test [5] (at 50.0 µM), 50.7%; in test [6] (setting [7]) it was 30%; in test [6] (setting [8]) it was 96% (active); in test [6] (at 50.0 µM) it was 29.2%.

With `CCCCCCCCCCCC1C(C#N)C(=O)NC(=O)C1C#N` (stereo not given), the growth inhibition is 92% (active) in test [1] (setting [7]); 92% (active) in test [1] (setting [8]); 49.3% in test [1] (at 50.0 µM); 90% (active) in test [2] (setting [7]); 92% (active) in test [2] (setting [8]); 5.4% in test [2] (at 50.0 µM). Besides, the growth inhibition in test [3] (setting [7]) is 87% (active); in test [3] (setting [8]), 92% (active); in test [3] (at 50.0 µM), 64.7%; in test [4] (setting [7]) it was 73% (active); in test [4] (setting [8]) it was 82% (active); in test [4] (at 50.0 µM) it was -8.05%. The growth inhibition in test [5] (setting [7]) is 78% (active); in test [5] (setting [8]), 86% (active); in test [5] (at 50.0 µM), -27.9%; in test [6] (setting [7]), 87% (active); in test [6] (setting [8]), 90% (active); in test [6] (at 50.0 µM), 26%.

Regarding `Cc1cccc(/C=N/Nc2cc(C)c3ccccc3n2)n1`, the growth inhibition in test [1] (setting [7]) was 10%; in test [1] (setting [8]), 89% (active); in test [1] (at 50.0 µM), 96.8% (active); in test [2] (setting [7]) it was 10%; in test [2] (setting [8]) it was 96% (active); in test [2] (at 50.0 µM) it was 89.2% (active). The growth inhibition in test [3] (setting [7]) is 16%; in test [3] (setting [8]) it was 96% (active); in test [3] (at 50.0 µM), 97.8% (active); in test [4] (setting [7]) it was 5%; in test [4] (setting [8]), 86% (active); in test [4] (at 50.0 µM), 82.3% (active). For the same molecule, the growth inhibition in test [5] (setting [7]) was -5%; in test [5] (setting [8]) it was 95% (active); in test [5] (at 50.0 µM), 93.6% (active); in test [6] (setting [7]), 14%; in test [6] (setting [8]), 96% (active); in test [6] (at 50.0 µM), 82.8% (active).

With `CCOC(=O)c1c(C)[nH]c(C(c2ccccc2)c2[nH]c(C)c(C(=O)OCC)c2C)c1C`, the growth inhibition is -2% in test [1] (setting [7]); 65% in test [1] (setting [8]); 44% in test [1] (at 50.0 µM); -4% in test [2] (setting [7]); 64% in test [2] (setting [8]); 43.4% in test [2] (at 50.0 µM). The growth inhibition in test [3] (setting [7]) was 7%; in test [3] (setting [8]), 69%; in test [3] (at 50.0 µM), 66.5%; in test [4] (setting [7]) it was 0%; in test [4] (setting [8]) it was 86% (active); in test [4] (at 50.0 µM), 75.2% (active). Moreover, the growth inhibition in test [5] (setting [7]) was -5%; in test [5] (setting [8]) it was 80% (active); in test [5] (at 50.0 µM), 46.2%; in test [6] (setting [7]), 5%; in test [6] (setting [8]), 74% (active); in test [6] (at 50.0 µM), 48.8%.

On to `Nc1c(/C=C/c2cc3cc(C4=NCCN4)ccc3o2)[nH]c2cc(C3=NCCN3)ccc12`, for which the growth inhibition in test [1] (setting [7]) is 13%; in test [1] (setting [8]), 98% (active); in test [1] (at 50.0 µM), 97.5% (active); in test [2] (setting [7]), 22%; in test [2] (setting [8]), 98% (active); in test [2] (at 50.0 µM) it was 98% (active). Moreover, the growth inhibition was -2% in test [3] (setting [7]); 99% (active) in test [3] (setting [8]); 98.2% (active) in test [3] (at 50.0 µM); -22% in test [4] (setting [7]); 97% (active) in test [4] (setting [8]); 97.4% (active) in test [4] (at 50.0 µM). Also, the growth inhibition is 7% in test [5] (setting [7]); 98% (active) in test [5] (setting [8]); 97% (active) in test [5] (at 50.0 µM); 13% in test [6] (setting [7]); 97% (active) in test [6] (setting [8]); 97.8% (active) in test [6] (at 50.0 µM).
